In the supplement of paper PMC6555819:

Tests used:
Assay in all cases: PBM binding z-score (relative to random genomic background probes); higher = stronger binding; sequences stand for … in GC…GCGATTGACAGCGTAGAATGAAGG
[1] = system: FXR:RXRa (NR concentration 270 nM, RXRa partner concentration 90 nM)
In short: (§1)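 Probes were double-stranded and carried 34-nt variable regions with direct-repeat seeds, single-nucleotide variants, half-site ablations and random human genomic background sequences, printed on custom Agilent 4×180K protein-binding microarrays. Arrays were incubated 1 h with ligand-free nuclear receptor dimers in PBS pH 7.4, 2% milk, 0.02% Triton X-100, 1 mM DTT, 0.2 mg/mL BSA and 0.4 mg/ml salmon testes DNA. Antibodies against each partner (one per run) detected binding, and scanned fluorescence was regression-normalized. Binding z-scores use the random background probes as reference.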

[2] = system: LXRa:RXRa (NR concentration 270 nM, RXRa partner concentration 90 nM)
In short: as §1

[3] = system: LXRa homodimer (NR concentration 270 nM)
In short: as §1

[4] = system: LXRb:RXRa (NR concentration 270 nM, RXRa partner concentration 90 nM)
In short: as §1

[5] = system: LXRb homodimer (NR concentration 270 nM)
In short: as §1

[6] = system: PPARa:RXRa (NR concentration 270 nM, RXRa partner concentration 90 nM)
In short: as §1

[7] = system: PPARg:RXRa (NR concentration 180 nM, RXRa partner concentration 90 nM)
In short: as §1

[8] = system: PPARg:RXRa 270nM:90nM, anti-RXR (NR concentration 270 nM, RXRa partner concentration 90 nM)
In short: as §1

[9] = system: PPARg:RXRa 30nM:10nM, anti-RXR (NR concentration 30 nM, RXRa partner concentration 10 nM)
In short: as §1

[10] = system: PPARg:RXRa 90nM:30nM, anti-RXR (NR concentration 90 nM, RXRa partner concentration 30 nM)
In short: as §1

Sequence | PBM binding z-score [1] | PBM binding z-score [2] | PBM binding z-score [3] | PBM binding z-score [4] | PBM binding z-score [5] | PBM binding z-score [6] | PBM binding z-score [7] | PBM binding z-score [8] | PBM binding z-score [9] | PBM binding z-score [10]
CGTCCGAGGTCAATGCTAGGTCAGTGAAAGCATT | 7.31 | 5.94 | 2.78 | 5.22 | 1.08 | 5.78 | 5.25 | 5.35 | 1.89 | 4.18
TTACCAAGGTCAGCTGAGGTCGTTGATCCAACTC | 6.04 | 5.5 | 2.43 | 4.31 | 0.419 | 4.83 | 3.85 | 4.1 | 1.27 | 2.92
CGAACTAGGTCACCAGGACAGCGAAGAGGTTGGA | 3.93 | 2.11 | -0.245 | 1.55 | -0.88 | 4.91 | 8.61 | 6.98 | 4.85 | 6.78
CCTAGTTGGTCAAGGTCACACATGCTATAGGTAC | 3.87 | 3.69 | 2.25 | 3.88 | 0.901 | 4.01 | 3.24 | 3.69 | 1.38 | 2.96
ATATGTAGGTTAGGGTCATTCCGAAAGTAGGGAA | 4.95 | 3.68 | 1.27 | 4.26 | 1.53 | 5.69 | 7.77 | 6.58 | 4.22 | 6.26
CGTCTAAGGTCAAAGGTCAGTGAAGAGATGACGG | 8.79 | 7.27 | 4.41 | 6.95 | 2.67 | 7.45 | 11 | 8.6 | 8.75 | 10.3
CGAACTAGGTCAAAGGACAGTAAAAGGCGACGTA | 4.06 | 2.48 | 0.208 | 2.04 | -0.428 | 5.67 | 9.93 | 8.18 | 7.65 | 8.57
ATATGAAGGTTATCGGGTCATTCAGTTTGCGCAT | 4.04 | 3.38 | 1.74 | 3.02 | 0.891 | 4.1 | 4.21 | 4.21 | 1.52 | 3.11
CCTGCTAGGTCTATGGTCAGCTAAAGCAGCTCGC | -0.302 | -0.394 | -0.393 | -0.493 | -0.41 | -0.509 | -0.485 | 0.268 | -1.04 | -0.432
CGAACTAGGTGATTGACAGGACAGTGAATAGTAA | 0.0682 | -0.0591 | 0.0308 | -0.196 | -0.394 | 1.81 | 2.2 | 1.57 | 0.548 | 1.06
CGAAGTAGGTCAAAGGACAGTGAAAGGCGACGTA | 4.62 | 3.33 | 0.269 | 2.23 | -0.098 | 5.66 | 10.5 | 8.99 | 8.23 | 9.73
TTTCCAAGGTGAAAGGTCGTTGATGCACGCCTTG | 3.56 | 3.59 | 0.323 | 2.79 | 0.0398 | 5.37 | 7.96 | 7.33 | 6.06 | 7.82
ACTAGTAGGTCAGCTGAGGTCACACACAATTCGG | 6.7 | 6.09 | 5.43 | 5.14 | 1.5 | 5.36 | 7.75 | 6.54 | 4.28 | 6.26
CCAACTAGGTCACCAGGACAGTGAAGAGGTTGGA | 4.24 | 2.6 | 0.434 | 1.91 | 0.121 | 4.66 | 8.3 | 6.53 | 3.83 | 6.09
TCTGCTAGGTCAGGTGGTCAGCTAACGAGCTGCC | 1.39 | 0.774 | -0.474 | 0.66 | 0.161 | 1.89 | 1.01 | 2.36 | 1.38 | 1.98
CGTCCAAGGTCAGAGAGGTCACTGAATGCCGAGT | 6.61 | 5.79 | 4.5 | 5.36 | 0.485 | 5.61 | 4.58 | 5.36 | 1.92 | 4.08
ATCGGAAGGTCGAGGTGAGTATAGAGAAAGGGAA | 2.07 | 1.65 | -0.107 | 1.23 | 0.134 | 2.5 | 1.23 | 1.33 | 0.513 | 0.876
AGAACGAGGGCAATGAGTTCATAGCACGGGTGGC | 1.78 | 2.26 | 1.48 | 1.11 | -0.445 | 2.83 | 2.16 | 1.57 | 0.0417 | 0.912
GATACAGAGTCAGCTAGAGGCCAGAGTATGGAAA | -0.527 | -0.699 | -0.703 | -0.919 | -1.16 | -0.619 | 0.312 | -0.242 | -0.296 | -0.352
CGAACTAGGTCACCAGGACATTGAAGAGGTTGGA | 4.15 | 2.68 | 0.557 | 1.82 | -0.284 | 5.35 | 8.44 | 7.05 | 4.88 | 6.35
ACTATCAGGCCAAGGGTCACTCAAGATTAGTCCG | 2.77 | 3.13 | 0.488 | 2.87 | 0.938 | 4.54 | 7.66 | 7.12 | 6.22 | 7.87
CGTCCAAGGTCATAAGAGGTCAGTGAAGACAGAT | 7.91 | 7.9 | 5.88 | 7.04 | 2.11 | 5.7 | 5.38 | 5.99 | 2.54 | 4.85
CATACAGGGACAGCTAGGCCAGAGTAGGGACGGC | -0.116 | -0.651 | -0.464 | -0.85 | -0.351 | -0.533 | 0.544 | -0.673 | -0.277 | -0.633
CGAACTAGGTCACCAGGACAGTCAAGAGGTTGGA | 4.17 | 2.7 | 0.267 | 1.86 | -0.431 | 5.16 | 8.84 | 6.8 | 4.63 | 6.37
